According to PubChem BioAssay (Tox21):
Records with an inconclusive call do not appear. Where a call stands in place of a potency, no number is given. Unmarked numbers belong to inactive results. Calls of active or inactive are those of the source. Calls come from the whole dose curve; as a rule, active = well fitted activation curve with a large enough effect in the repeat runs; inconclusive = weak or mixed curves; inactive = flat fitted curve, though single readings scatter.

Test: A CellTox Green Cytotoxicity Assay to monitor cytotoxicity in HepG2 cells - 32 hour (AID 1224883); note: nearly all actives have a fitted effect of over 50% in size
Conditions: CellTox Green fluorescence; series mostly up to 76.8 µM; cytotoxicity increase: at the top concentration
From the text: National Center for Advancing Translational Sciences [NCATS]
NIH Chemical Genomics Center [NCGC]
U.S. Environmental Protection Agency [EPA]
National Institutes of Environmental Health Sciences [NIEHS]
National Toxicology Program [NTP]
Cell-based models are critical for drug discovery. Determining the natural cytotoxic effects resulting from test compounds is an essential research activity. A CellTox Green Cytotoxicity Assay to monitor cytotoxicity in real time of continues cell culture during 40 hours of the compound treatment was used to screen Tox21 10K library compounds in HepG2 cells. CellTox Green Cytotoxicity Assay is a nonlytic, homogeneous, biofluorescent method to measure cytotoxicity in cell culture after experimental manipulation. The assay system uses a proprietary asymmetric cyanine dye that is excluded from viable cells but preferentially stains the dead cell's DNA. […] Viable cells produce no appreciable increases in fluorescence. Therefore, the fluorescence signal produced by the binding interaction with dead cell DNA is proportional to cytotoxicity.
The mixture of HepG2 cell suspension and reagents were dispensed at 600cells/6 ul/well in 1536-well tissue culture treated black solid bottom plates using a Multidrop dispenser. After the assay plates were incubated at a 37 C/5% CO2 incubator for 5 hours, 23 nL of compounds dissolved in DMSO, positive and negative controls was transferred to the assay plate by a pintool work station. The plates were incubated at 37 C for 40 hours. The fluorescence intensity were measured at 0h, 8h, 16h, 24h, 32h and 40h time points using ViewLux plate reader during compound treatment.

| Compound | Potency | cytotoxicity increase |
| --- | --- | --- |
| COc1ccc(C)cc1N | inactive |  |
| N#Cc1ccccc1 |  | -2.57% |
| O=C(O)CCCCCCCCC(=O)O | inactive |  |
| O=S(=O)(O)c1ccc(N=Nc2c(O)ccc3cc(S(=O)(=O)O)ccc23)cc1 | inactive |  |
| O=C(O)c1ccc(S(=O)(=O)N(Cl)Cl)cc1 | inactive |  |
| CCCCCCCCCCCCCCCC(=O)OC(C)C | inactive |  |
| CC(=O)CCC=C(C)C | inactive |  |
| OCc1cccc(Oc2ccccc2)c1 | inactive |  |
| Cc1ccc2ncccc2c1 | inactive |  |
| C=CCCCCCCCCC(=O)O | inactive |  |
| C=CCc1ccc(OC)c(OC)c1 | inactive |  |
| CCOC(=O)n1ccn(C)c1=S |  | -10.1% |
| COc1ccc(OC)cc1 | inactive |  |
| CCc1ccccc1CC | inactive |  |
| CC(=O)c1ccc(O)cc1 | inactive |  |
| CC(=O)OCCOC(C)=O | inactive |  |
| CC(C)(C)c1cc(Cc2cc(C(C)(C)C)c(O)c(C(C)(C)C)c2)cc(C(C)(C)C)c1O |  | -4.29% |
| CC(C)CCCCCCCOC(=O)CCCCC(=O)OCCCCCCCC(C)C | inactive |  |
| CCNc1ccccc1 | inactive |  |
| C=CC[N+](C)(C)CC=C |  | 3.05% |

| Compound | Potency | cytotoxicity increase |
| --- | --- | --- |
| C=C(C)[C@H]1CC=C(C)C(=O)C1 |  | -3.24% |
| CC(=O)Oc1ccc(C)cc1 |  | -6.71% [at 35.3 µM] |
| CC(C)c1cccc(C(C)C)c1 | inactive |  |
| COCCCN | inactive |  |
| CC(=O)OC1CC(C)OC(C)O1 (stereo not given) | inactive |  |
| C=CC(=O)OCCC(=O)O | inactive |  |
| CCCCOC(=O)c1ccc(N)cc1 |  | 3.94% |
| CCOCC(=O)O | inactive |  |
| O=[N+]([O-])c1ccc2nc[nH]c2c1 | inactive |  |
| CCO[Si](CCC#N)(OCC)OCC | inactive |  |
| OC1C(O)C(O)C(O)C(O)C1O (stereo not given) |  | 10.3% [at 35.3 µM] |
| CCCCCCCC=O | inactive |  |
| CC(CCl)OP(=O)(OC(C)CCl)OC(C)CCl (stereo not given) | inactive |  |
| CC(O)CC(C)(C)O (stereo not given) | inactive |  |
| Cc1ccc(S(=O)(=O)N=C=O)cc1 | inactive |  |
| CC(CCO)CC(C)(C)C (stereo not given) | inactive |  |
| CC1(C)CC(N)CC(C)(CN)C1 (stereo not given) |  | 2.27% |
| CCCCCCCCCCN | inactive |  |
| C=C(C)C(=O)OCC(C)C | inactive |  |
| O=C1c2ccccc2CCc2ccccc21 | inactive |  |
